Measurements published in PubChem BioAssay AID1159580 (chemical genetic matrix, 2015).
“And” between values parts separate entries of the source, which are not always exact repeats. Equal entries are not always repeated. Out of some 5,500 compounds screened, about 2,000 (36%) were called active. Another 18% or so got no clear call; they are omitted. Rule as the data show it: active = normalized growth mostly below about 0.91 (no sharp cut-off); inconclusive = no clear call, values can overlap the other calls; inactive = mostly above about 0.92. The list shows a part of the results.

Assay: chemical genetic growth profiling, strain panel (AID 1159580);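 also: tested at 20 µM; growth read once vehicle control cultures reached saturation at 30 °C; 1 = growth at the plate median or of vehicle wells; lower values mean less growth of the strain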
Conditions: S. cerevisiae deletion strains, growth OD

Measured: normalized growth

COC(=O)C[C@H]1C2(C)CC34OC5(C)O[C@@]6([C@H](OC)C(OC(=O)C(C)C)[C@]7(C)C(/C(=C(/OC)C(C)C)C(=O)O[C@H]7c7ccoc7)[C@@]6(O5)[C@H](OC)[C@@]3(OC)C2OC(C)=O)[C@]14C (stereo partly specified)
inactive: locus YAL013W, strain DEP1, active compounds read low 1.02 | locus YAL021C, strain ccr4, active compounds read low 1 | locus YAL026C, strain drs2, active compounds read low 0.994 | locus YAL030W, strain snc1, active compounds read low 0.984 | locus YBL061C, strain skt5, active compounds read low 0.962 | locus YBR009C, strain hhf1, active compounds read low 0.965 | locus YBR021W, strain FUR4, active compounds read low 1.02 | locus YBR023C, strain chs3, active compounds read low 0.994 | locus YBR171W, strain sec66, active compounds read low 0.989 | locus YBR229C, strain ROT2, active compounds read low 1.01 | locus YBR231C, strain swc5, active compounds read low 0.979 | locus YBR279W, strain paf1, active compounds read low 0.985 | locus YCL011C, strain gbp2, active compounds read low 0.975 | locus YCL016C, strain dcc1, active compounds read low 0.976 | locus YCL029C, strain bik1, active compounds read low 1.03 | locus YCL069W, strain vba3, active compounds read low 0.983 | locus YCR088W, strain abp1, active compounds read low 0.989 | locus YDL005C, strain med2, active compounds read low 0.972 | locus YDL035C, strain GPR1, active compounds read low 1.03 | locus YDL040C, strain nat1, active compounds read low 0.984 | locus YDL074C, strain BRE1, active compounds read low 1.04 | locus YDL101C, strain DUN1, active compounds read low 1.02 | locus YDL134C, strain PPH21, active compounds read low 1.01 | locus YDL185W, strain tfp1, active compounds read low 1.02 | locus YDL192W, strain arf1, active compounds read low 1.03 | locus YDR001C, strain nth1, active compounds read low 0.974 | locus YDR069C, strain doa4, active compounds read low 0.96 | locus YDR101C, strain arx1, active compounds read low 1.02 | locus YDR137W, strain rgp1, active compounds read low 0.95 | locus YDR159W, strain sac3, active compounds read low 1 | locus YDR162C, strain NBP2, active compounds read low 1.02 | locus YDR195W, strain ref2 0.986 | locus YDR297W, strain sur2, active compounds read low 0.967 | locus YDR318W, strain mcm21, active compounds read low 1.03 | locus YDR334W, strain swr1, active compounds read low 0.965 | locus YDR335W, strain msn5, active compounds read low 0.97 | locus YDR388W, active compounds read low 1.02 | locus YDR392W, strain spt3, active compounds read low 0.992 | locus YDR502C, strain sam2, active compounds read low 1 | locus YEL003W, strain gim4, active compounds read low 0.976 | locus YEL037C, strain rad23, active compounds read low 0.99 | locus YEL061C, strain CIN8 (second series), active compounds read low 0.978 | locus YER015W, strain faa2, active compounds read low 0.978 | locus YER016W, strain bim1, active compounds read low 0.98 | locus YER110C, active compounds read low 1.02 | locus YER111C, strain swi4, active compounds read low 0.969 | locus YER155C, strain BEM2 (second series), active compounds read low 0.967 | locus YER155C, strain BEM2, active compounds read low 1 | locus YER167W, strain BCK2, active compounds read low 1.02 | locus YFR010W, strain ubp6, active compounds read low 0.992 | locus YGL078C, strain dbp3, active compounds read low 0.994 | locus YGL086W, strain mad1, active compounds read low 1.01 | locus YGL167C, strain pmr1, active compounds read low 0.992 | locus YGL173C, strain kem1, active compounds read low 0.985 | locus YGL227W, strain vid30, active compounds read low 0.979 | locus YGL240W, strain doc1, active compounds read low 0.965 | locus YGL248W, strain PDE1, active compounds read low 1.01 | locus YGL253W, strain hxk2, active compounds read low 0.983 | locus YGR135W, strain pre9, active compounds read low 1.02 | locus YGR229C, strain SMI1, active compounds read low 0.998 | locus YGR252W, strain gcn5, active compounds read low 0.994 | locus YHR013C, strain ard1, active compounds read low 0.943 | locus YHR027C, strain rpn1, active compounds read low 0.994 | locus YHR030C, strain SLT2, active compounds read low 0.969 | locus YHR079C, strain IRE1 (second series), active compounds read low 1 | locus YHR079C, strain IRE1, active compounds read low 1 | locus YHR094C, strain hxt1, active compounds read low 1.01 | locus YHR129C, strain ARP1, active compounds read low 1.02 | locus YHR142W, strain chs7, active compounds read low 0.97 | locus YHR200W, strain rpn10, active compounds read low 1.02 | locus YIL066C, strain RNR3, active compounds read low 1.04 | locus YIL073C, strain SPO22, active compounds read low 1.02 | locus YIL125W, strain kgd1, active compounds read low 1.01 | locus YIR030C, strain dcg1, active compounds read low 1.02 | locus YJL092W, strain hpr5, active compounds read low 0.973 | locus YJL095W, strain BCK1 (second series), active compounds read low 0.995 | locus YJL095W, strain BCK1, active compounds read low 0.995 and 0.969 | locus YJL115W, strain asf1, active compounds read low 0.967 | locus YJL129C, strain trk1, active compounds read low 0.944 | locus YJL134W, strain LCB3, active compounds read low 1.01 | locus YJL154C, strain vps35, active compounds read low 0.981 | locus YJL164C, strain tpk1, active compounds read low 1.01 | locus YJL166W, strain qcr8, active compounds read low 0.99 | locus YJL168C, strain set2, active compounds read low 1.01 | locus YJL187C, strain SWE1 (second series), active compounds read low 1.01 | locus YJR043C, strain POL32, active compounds read low 1.03 | locus YJR066W, strain TOR1, active compounds read low 0.884 | locus YKL009W, strain mrt4, active compounds read low 0.959 | locus YKL068W, active compounds read low 0.998 | locus YKL085W, strain MDH1 (second series), active compounds read low 1.01 | locus YKL085W, strain MDH1, active compounds read low 1.01 | locus YKL160W, strain elf1, active compounds read low 0.987 | locus YKR001C, strain vps1, active compounds read low 0.992 | locus YKR026C, strain gcn3, active compounds read low 0.983 | locus YKR091W, strain srl3, active compounds read low 0.984 | locus YLL001W, strain dnm1, active compounds read low 0.973 | locus YLL026W, active compounds read low 0.978 | locus YLL041C, strain sdh2, active compounds read low 0.987 | locus YLR027C, strain aat2, active compounds read low 0.974 | locus YLR039C, strain RIC1, active compounds read low 0.908 | locus YLR058C, strain SHM2, active compounds read low 1.01 | locus YLR102C, strain apc9, active compounds read low 1 | locus YLR113W, strain HOG1, active compounds read low 1.01 | locus YLR221C, strain rsa3, active compounds read low 0.976 | locus YLR258W, strain gsy2, active compounds read low 0.996 | locus YLR262C, strain YPT6 (second series), active compounds read low 0.997 | locus YLR262C, strain YPT6, active compounds read low 0.754 | locus YLR268W, strain sec22, active compounds read low 1.03 | locus YLR320W, strain mms22, active compounds read low 0.988 | locus YLR342W, strain FKS1 (second series), active compounds read low 0.987 | locus YLR342W, strain FKS1, active compounds read low 0.982 | locus YLR357W, strain rsc2, active compounds read low 1.01 | locus YLR370C, strain arc18, active compounds read low 0.971 | locus YLR371W, strain rom2, active compounds read low 1.04 | locus YLR384C, strain iki3, active compounds read low 0.984 | locus YLR418C, strain cdc73, active compounds read low 1.04 | locus YML016C, strain PPZ1, active compounds read low 1.01 | locus YML032C, strain rad52, active compounds read low 1 | locus YML120C, strain ndi1, active compounds read low 0.982 | locus YML124C, strain tub3, active compounds read low 1.01 | locus YMR058W, strain fet3, active compounds read low 0.97 | locus YMR078C, strain ctf18, active compounds read low 1.01 | locus YMR125W, strain sto1, active compounds read low 0.986 | locus YMR129W, active compounds read low 0.986 | locus YMR205C, strain PFK2, active compounds read low 1 | locus YMR223W, strain ubp8, active compounds read low 1.01 | locus YMR231W, strain pep5, active compounds read low 0.975 | locus YMR307W, strain GAS1, active compounds read low 1.23 | locus YNL067W, strain RPL9B, active compounds read low 1.01 | locus YNL071W, strain lat1, active compounds read low 0.989 | locus YNL153C, strain GIM3, active compounds read low 1.03 | locus YNL183C, strain NPR1, active compounds read low 0.935 | locus YNL209W, strain ssb2, active compounds read low 0.985 | locus YNL233W, strain BNI4, active compounds read low 1.04 | locus YNL248C, strain rpa49, active compounds read low 0.977 | locus YNL250W, strain rad50, active compounds read low 1.04 | locus YNL271C, strain bni1, active compounds read low 1.02 | locus YNL298W, strain CLA4, active compounds read low 1 | locus YNL307C, strain MCK1, active compounds read low 1.02 | locus YNL322C, strain KRE1 (second series), active compounds read low 0.972 | locus YNL322C, strain KRE1, active compounds read low 1.01 | locus YNR049C, strain mso1, active compounds read low 0.96 | locus YNR052C, strain pop2, active compounds read low 1.03 | locus YOL006C, strain TOP1, active compounds read low 1.06 | locus YOL012C, strain htz1 0.933 | locus YOL147C, strain pex11, active compounds read low 1.02 | locus YOR001W, strain rrp6, active compounds read low 0.967 | locus YOR061W, strain CKA2, active compounds read low 1.04 | locus YOR069W, strain VPS5, active compounds read low 1.01 | locus YOR070C, strain gyp1, active compounds read low 1.01 | locus YOR080W, strain dia2, active compounds read low 0.964 | locus YOR083W, strain WHI5, active compounds read low 0.993 | locus YOR106W, strain vam3, active compounds read low 0.953 | locus YOR136W, strain idh2, active compounds read low 1 | locus YOR144C, strain elg1, active compounds read low 1.01 | locus YOR184W, strain ser1, active compounds read low 1.04 | locus YOR231W, strain MKK1, active compounds read low 0.955 | locus YOR265W, strain rbl2, active compounds read low 0.994 | locus YOR270C, strain vph1, active compounds read low 0.866 | locus YOR290C, strain snf2, active compounds read low 0.962 | locus YOR316C, strain cot1, active compounds read low 1 | locus YPL051W, strain arl3, active compounds read low 1 | locus YPL078C, strain atp4, active compounds read low 0.964 | locus YPL106C, strain sse1, active compounds read low 1.02 | locus YPL240C, strain hsp82, active compounds read low 0.988 | locus YPL256C, strain CLN2, active compounds read low 0.966 | locus YPR119W, strain clb2, active compounds read low 1 | locus YPR141C, strain kar3, active compounds read low 1.02 | locus YPR163C, strain tif3, active compounds read low 1.02 | locus YPR167C, strain met16, active compounds read low 1.01 | strain wtn01, active compounds read low 0.995
